In PubChem BioAssay (NCATS) one finds Potency, viability (% of control) and viability, % of control data, which are given here for ten molecules.

Each structure is given as a SMILES string. Where “and” joins values, the source holds several entries; their conditions need not be identical. Equal entries are not always repeated. Results filed as inconclusive are left out. A number with no mark means an inactive call. Calls of active or inactive are those of the source. The call rests on the fitted dose curve; in most records, active means well fitted cell-killing curve with a large enough effect; inconclusive means small, poorly fitted or top-dose-only effect, or effect the other way; inactive means no such curve, though single readings can be large or run the other way.

The nature of assay [1]: Viability qHTS for spleen associated tyrosine kinase inhibitor (SYKi) naive MV4-11 cells (AID 1963823). Further: nearly all actives have a fitted effect of over 40% in size. An outline of the steps: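 Read-out: CellTiter-Glo luminescence. Exposure: 72 hr, 37 C, 5% CO2, 95% humidity. Cells: MV4-11 without SYK inhibitor history, 500/well, qHTS format.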
A short description of assay [2]: Viability qHTS for spleen associated tyrosine kinase inhibitor (SYKi) drug resistant MV4-11 cells (AID 1963824). Further: nearly all actives have a fitted effect of over 35% in size. Put shortly: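 SYK-inhibitor-resistant MV4-11 AML cells were seeded at 500 per well onto compound and cultured 72 hours (37 °C, 5% CO2). CellTiter-Glo was then added, and after 10 min at room temperature, luminescence gave viability.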
On the technique in general: qHTS replaces the single test concentration by a dilution series.
Potency means the concentration at half of the fitted maximal effect.

For the molecule `CC1=C2CC3C(CCC3(C)O)C(C)(O)CC2OC1=O` (stereo not given), the Potency result in assay [1] and in assay [2] was “inactive” throughout.
On to `CC1(C)CCC[C@]2(C)[C@H]3CC(=O)O[C@]3(C)CC[C@@H]12`, for which the Potency result in assay [1] and in assay [2] was “inactive” in each case.
In the case of `CC(C)(O)c1ccc2c(c1)C(=O)CC1[C@](C)(CO)CCC[C@]21C` (stereo not given in full), the Potency result in assay [1] and in assay [2] was “inactive” each time.
Turning to `Cc1ncc(NC(=O)c2ccc(CN3CCN(C)CC3)c(C(F)(F)F)c2)cc1Nc1nccc(-c2cccnc2)n1`, the Potency in assay [1] was 920 nM (active) and 1.66 µM (active); in assay [2], 2.06 µM (active) and 3.32 µM (active).
For the molecule `C[C@@H](Oc1cc(-n2cnc3ccc(OC4CCN(C)CC4)cc32)sc1C(N)=O)c1ccccc1C(F)(F)F`, the Potency is 18.4 nM (active) in assay [1] and 9.2 nM (active) in assay [2].
Turning to `CNS(=O)(=O)Nc1nccc(Cc2c(C)c3ccc(Oc4ncccn4)cc3oc2=O)c1F`, the results for the Potency in assay [1] and in assay [2] were 417 nM (active) and 590 nM (active), respectively.
On to `O=C(O)Cc1nn(Cc2nc3cc(C(F)(F)F)ccc3s2)c(=O)c2nccnc12`, for which the Potency result in assay [1] and in assay [2] was “inactive” each time.
Turning to `COc1cc2ncnc(Sc3nnc(C)s3)c2cc1OC`, the values for the Potency in assay [1] and in assay [2] were 820 nM (active) and 1160 nM (active), respectively.
For `OC[C@H]1O[C@@H](OCCc2ccccc2)[C@H](O[C@@H]2OC[C@](O)(CO)[C@H]2O)[C@@H](O)[C@@H]1O`, in that order: “inactive” and “inactive”.
As for `C[C@@H]1O[C@@H](O[C@H]2[C@H](OC(=O)[C@]34CCC(C)(C)C[C@H]3C3=CCC5[C@@]6(C)CC[C@H](O[C@@H]7O[C@H](CO[C@@H]8OC[C@H](O)[C@H](O)[C@H]8O)[C@@H](O)[C@H](O)[C@H]7O)C(C)(C)C6CC[C@@]5(C)[C@]3(C)C[C@H]4O)OC[C@@H](O)[C@@H]2O)[C@H](O)[C@H](O[C@@H]2OC[C@](O)(CO)[C@H]2O)[C@H]1O[C@@H]1OC[C@H](O)[C@H](O[C@@H]2OC[C@@H](O)[C@H](O)[C@H]2O)[C@H]1O` (stereo not given in full), in assay [1], the viability (% of control) is 88.4% [at 9.25 µM]. Further, in assay [2], the viability, % of control was 88.4% [at 9.25 µM].
